Only some compounds are listed: those with a hit (about 2.9% of all), similar ones and a draw of the others.
ADAM17 inh: ADAM17 inhibitors, primary screen, biochemical, QFRET; inhibition, % at 6.95 µM; recombinant ADAM17, EDANS/DABCYL FRET peptide cleavage; Disintegrin and metalloproteinase domain-containing protein 17 (Homo sapiens), P78536; 370,000 tested, 0.83% active;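 active = inhibition above the mean of compounds lying between control limits plus 3 SD, set per campaign, cut at about 8.5% in these data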
PLCg1 inh: PLC-gamma1 enzyme inhibitors, primary screen, biochemical, fluorescence, purified enzyme. 370,000 tested, 0.84% active. fluorogenic substrate. inhibition, % at 12.2 µM. 1-phosphatidylinositol 4,5-bisphosphate phosphodiesterase gamma-1 (Homo sapiens), P19174; in the data active = inhibition above about 9.5%
Target sequence (P19174 whole entry, looked up): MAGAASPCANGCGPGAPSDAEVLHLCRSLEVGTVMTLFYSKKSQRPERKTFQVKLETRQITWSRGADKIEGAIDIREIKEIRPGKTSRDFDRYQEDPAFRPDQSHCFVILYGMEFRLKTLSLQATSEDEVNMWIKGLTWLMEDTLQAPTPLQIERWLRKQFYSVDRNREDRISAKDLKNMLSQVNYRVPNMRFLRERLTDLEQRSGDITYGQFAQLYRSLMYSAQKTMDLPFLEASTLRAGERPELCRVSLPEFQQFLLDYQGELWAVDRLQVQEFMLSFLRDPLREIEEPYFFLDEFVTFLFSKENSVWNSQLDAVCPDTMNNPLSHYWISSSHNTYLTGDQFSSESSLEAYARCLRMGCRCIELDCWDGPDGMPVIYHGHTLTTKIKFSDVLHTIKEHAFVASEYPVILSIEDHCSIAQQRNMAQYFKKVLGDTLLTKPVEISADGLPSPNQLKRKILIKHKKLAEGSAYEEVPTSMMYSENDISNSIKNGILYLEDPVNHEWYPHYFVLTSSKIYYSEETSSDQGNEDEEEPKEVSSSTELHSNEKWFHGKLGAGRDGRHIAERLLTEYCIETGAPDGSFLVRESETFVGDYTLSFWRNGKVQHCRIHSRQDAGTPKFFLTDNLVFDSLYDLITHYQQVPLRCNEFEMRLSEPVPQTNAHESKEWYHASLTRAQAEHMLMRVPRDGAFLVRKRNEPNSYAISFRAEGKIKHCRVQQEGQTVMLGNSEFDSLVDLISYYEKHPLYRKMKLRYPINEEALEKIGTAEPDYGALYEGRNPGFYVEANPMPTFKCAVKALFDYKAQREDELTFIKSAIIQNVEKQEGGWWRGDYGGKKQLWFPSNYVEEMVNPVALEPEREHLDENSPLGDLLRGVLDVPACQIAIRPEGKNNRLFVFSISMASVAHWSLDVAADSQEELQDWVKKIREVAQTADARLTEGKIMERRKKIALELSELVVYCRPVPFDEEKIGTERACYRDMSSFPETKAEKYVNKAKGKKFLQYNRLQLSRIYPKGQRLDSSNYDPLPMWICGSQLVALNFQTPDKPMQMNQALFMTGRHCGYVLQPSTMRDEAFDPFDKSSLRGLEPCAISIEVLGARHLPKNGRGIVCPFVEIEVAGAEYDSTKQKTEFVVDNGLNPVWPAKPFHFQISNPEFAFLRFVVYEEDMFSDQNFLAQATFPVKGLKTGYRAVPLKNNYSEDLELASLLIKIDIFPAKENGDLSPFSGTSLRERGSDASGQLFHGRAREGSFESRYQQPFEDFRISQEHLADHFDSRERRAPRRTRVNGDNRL
proKLK7 act: proKLK7 zymogen activators, primary screen, biochemical, fluorescence intensity; purified proKLK7, EDANS-DABCYL substrate fluorescence; 100% is mature enzyme control, 0% vehicle; activation, % at 7 µM; 370,000 tested, 0.9% active; AID 652039, 2013;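 active = activation above the mean of all tested compounds plus 3 SD, computed per campaign excluding outliers beyond control limits, cut at about 13% in these data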
PLC-beta3 inh: human PLC-beta3 inhibitors, primary screen, biochemical, fluorescence. 1-phosphatidylinositol 4,5-bisphosphate phosphodiesterase beta-3 (Homo sapiens), Q01970. 370,000 tested, 0.18% active. Purified PLC-beta3, fluorogenic substrate. inhibition, % at 12.2 µM; in the data active = inhibition above about 11%
ADAM10 inh: human ADAM10 inhibitors, primary screen, biochemical, QFRET, HTS | recombinant ADAM10, EDANS/DABCYL FRET peptide cleavage, 3 h | 370,000 tested, 0.62% active | inhibition, % at 7 µM | Disintegrin and metalloproteinase domain-containing protein 10 (Homo sapiens), O14672 | AID 720582, 2013;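 active = inhibition above a per-campaign cutoff equal to the mean of compounds falling between control-based bounds plus 3 SD, cut at about 20% in these data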
ADAM10 ctr: ADAM10 inhibitors, counter-screen for ADAM17 exosite inhibitor project, biochemical, FRET, human ADAM10; shares compounds with ADAM17 inh; recombinant ADAM10, EDANS/DABCYL FRET peptide cleavage, 3 h; 2,900 tested, 47% active; inhibition, % at 6.95 µM; AID 743256, 2014;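 active = mean inhibition over the triplicate runs exceeds the activity threshold set in the earlier primary screen, cut at about 20% in these data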
ADAM17 confirm: ADAM17 inhibitors, hit retest, confirmation, biochemical, QFRET peptide cleavage. recombinant ADAM17, EDANS/DABCYL QFRET peptide cleavage. AID 743257, 2014. shares compounds with ADAM17 inh. inhibition, % at 6.95 µM. 2,900 tested, 65% active;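 active = mean inhibition across replicates above the hit cutoff set in the primary screen, cut at about 8.5% in these data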
Each line names hits and unclear results; the compound was inactive in the other large screens (follow-up assays come after a bar, where shown).

Cc1ccccc1C(=O)c1c[nH]c(C(=O)NCC2CCCO2)c1 (stereo unspecified)	ADAM17 inh 9.2 | ADAM10 ctr inactive | ADAM17 confirm inactive
C=CCc1c(C)nc(-c2ccccc2)nc1Nc1ccccc1O	ADAM17 inh 10 | ADAM10 ctr 29 | ADAM17 confirm 17
COc1ccc(C2=NN(C(=O)CSc3nnc(-c4ccccc4F)o3)C(c3ccco3)C2)cc1 (stereo unspecified)	ADAM17 inh 10.8 | ADAM10 ctr inactive | ADAM17 confirm inactive
CCOC(=O)c1cc2c(nc1N)CCCC2	none
COc1ccc(OC)c(NC(=O)c2cnn(-c3ccccc3)c2C)c1	none
Cc1ccc(Nc2nc3ccccc3s2)c(C)c1	ADAM17 inh 9.0 | ADAM10 ctr 26.0 | ADAM17 confirm 16.9
O=C(CCNC(=O)N1CC(=O)Nc2ccccc21)NCc1ccc(F)cc1	none
CC(=O)C[C@H](O)CC(=O)[C@@H]1OC(=O)CCCCC/C=C/Cc2ccccc21	ADAM17 inh 8.8 | ADAM10 ctr inactive | ADAM17 confirm inactive
CCc1cccc2c(C(=O)COC(=O)c3cccc(S(=O)(=O)N(C)C4CCCCC4)c3)c[nH]c12	none
O=C(Nc1ccc2c(c1)OCCO2)C(c1ccnc2ccccc12)N1CCN(c2ccc(C(F)(F)F)cn2)CC1 (stereo unspecified)	ADAM17 inh 11 | ADAM10 ctr 54 | ADAM17 confirm 25
O=C(NC1=NCCS1)c1ccc(Cl)c(S(=O)(=O)N2CCc3ccccc32)c1	ADAM17 inh 9.4 | ADAM10 ctr inactive | ADAM17 confirm inactive
S=C1NCN(Cc2cccnc2)CN1c1cccc2ccccc12	none
c1cc(-c2ccc3c(c2)CCO3)n2cnnc2c1	none
O=C(Nc1ccc2c(c1)nc1n2CCOC1)C1CCCCC1	none
CN(C)c1nc(-c2ccccc2)ns1	none
CC1=N/C(=C\c2ccc3c(c2)OCO3)C(=O)N1c1ccc(C(=O)O)cc1	none
COc1cccc(C(=O)OCn2nnc3ccccc3c2=O)c1OC	ADAM17 inh 8.9 | ADAM10 ctr inactive | ADAM17 confirm inactive
COc1ccc(C2=Nn3c(nnc3-c3ccccc3F)SC2)cc1OC1CCCC1	ADAM17 inh 11.3, ADAM10 inh 27.0 | ADAM10 ctr 24.4 | ADAM17 confirm 16.5
OC(c1ccc2ccccc2c1)c1ncc(-c2ccc(C(F)(F)F)cc2)[nH]1 (stereo unspecified)	ADAM17 inh 10.2 | ADAM10 ctr 42.4 | ADAM17 confirm 22.8
CCCCCCN1CCN(C2CN(Cc3cn(Cc4ccc(Cl)cc4)nn3)S(=O)(=O)C2)CC1 (stereo unspecified)	ADAM17 inh 8.9 | ADAM10 ctr inactive | ADAM17 confirm inactive
N=c1c2c(ncn1Cc1ccco1)Oc1c(ccc3ccccc13)C2c1ccccc1 (stereo unspecified)	ADAM17 inh 9.3 | ADAM10 ctr inactive | ADAM17 confirm inactive
C/C(=N\NC(=S)NCc1ccccc1)c1ccc2ccccc2c1OC(F)F	ADAM17 inh 12 | ADAM10 ctr inactive | ADAM17 confirm inactive
COc1ccc(C(=O)NC(=S)NNC(=O)c2cnccn2)cc1	none
O=C(CCN1CCN(Cc2ccccc2)CC1)NNC(=O)Nc1cccc(Cl)c1	none
Fc1ccc(CNc2nc(-c3ccccc3)nc3ccccc23)cc1	none
C[C@]12c3[nH]c4ccc(Cl)cc4c3CCN1C(=O)[C@@H](CC(=O)NCCc1ccccn1)C[C@@H]2C(=O)N1CCCCC1	none
Cc1cc(C)c(S(=O)(=O)Nc2ccc3c4c(cccc24)CC3)c(C)c1	ADAM17 inh 9.3 | ADAM10 ctr inactive | ADAM17 confirm 12
O=C(COc1ccc(Br)cc1CO)Nc1ccccc1	none
CCOc1ccc(/C=C/C(=O)c2cc(Br)ccc(=O)c2O)cc1	ADAM17 inh 11 | ADAM10 ctr inactive | ADAM17 confirm 22
COc1cccc(N2CCN(C(=O)c3ccc(CS(=O)Cc4ccccc4Cl)o3)CC2)c1 (stereo unspecified)	none
COc1ccc(OC)c(C2C(C(N)=O)=C(C)Nc3nc(-c4cccc(Cl)c4)nn32)c1 (stereo unspecified)	ADAM17 inh 9.3 | ADAM10 ctr inactive | ADAM17 confirm inactive
CCOc1ccc(NS(=O)(=O)c2ccc3c(c2)CCN3C(=O)C2CCC2)cc1	none
CC(C)C(=O)NC(=S)/C=C1/N(C)c2ccccc2C1(C)C	none
CCOC(=O)[C@H]1[C@H]2COc3ccccc3[C@@H]2N2C(=O)c3cc(F)c(F)cc3NC(=O)[C@@]12C	none
COc1ccc(CCn2c(=N)c(C(=O)NCC3CCCO3)cc3c(=O)n4ccccc4nc32)cc1 (stereo unspecified)	none
Cc1cc(C)cc(NS(=O)(=O)c2ccc3[nH]cc(C(=O)N4CCc5ccccc54)c(=O)c3c2)c1	none
Nc1c(Br)c(=O)[nH]c(=O)n1-c1ccccc1	none
Cc1ccc(SCC(=O)OCC(=O)NCCc2ccccc2)cc1	none
O=C(c1ccccc1F)N1CCN(S(=O)(=O)c2ccc(S(=O)(=O)N3CCCCC3)cc2)CC1	ADAM17 inh 8.8 | ADAM10 ctr inactive | ADAM17 confirm inactive
COc1ccccc1NS(=O)(=O)c1ccc(C)c(NC(=O)c2ccc(S(=O)(=O)N3CCCCCC3)cc2)c1	ADAM17 inh 12 | ADAM10 ctr 36 | ADAM17 confirm 18
Cc1nc(CC(=O)NNS(=O)(=O)c2ccc3ccccc3c2)cs1	none
O=C(c1ccc(CS(=O)Cc2ccccc2Cl)o1)N1CCN(c2cccc(Cl)c2)CC1 (stereo unspecified)	ADAM17 inh 15 | ADAM10 ctr inactive | ADAM17 confirm 9.0

Screens: PubChem, The Scripps Research Institute Molecular Screening Center
